Source: PubChem (National Center for Advancing Translational Sciences (NCATS))
Rows were chosen to be rich in hits. Some 12% of all compounds tested hit in one or more screens of this group.
Sfp PPTase inh: qHTS Assay for Inhibitors of Bacillus subtilis Sfp phosphopantetheinyl transferase (PPTase); Biochemical Sfp PPTase activity, qHTS; 310,000 compounds, 3.5% hits; Potency, µM, hits mostly inhibitors;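 note: the enzyme is Sfp with the accession as filed and its product quenches rhodamine fluorescence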
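Step 1, compound plus 15 nM Sfp-PPTase, 15 min, room temperature. Step 2, add rhodamine-CoA (5 uM) and BHQ-2-YbbR (12.5 uM). Step 3, read 525/598 nm fluorescence at 0 and 30 min.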
BAZ2B inh: qHTS Assay for Inhibitors of BAZ2B; AlphaScreen BAZ2B-H3K14Ac peptide displacement; Potency, µM (doses to about 114 µM), actives largely listed as inhibitors; 360,000 compounds, 4.4% hits; AID 504333, 2011; note: nearly all actives have a fitted effect of over 60% in size
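Multi-concentration screen (max 110 uM) measuring displacement of acetylated histone H3 peptide from BAZ2B by AlphaScreen, using 50 nM protein, 50 nM peptide and 10 ug/mL streptavidin donor plus Ni-chelate acceptor beads.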
JMJD2A Tudor: qHTS Assay for Inhibitors of JMJD2A-Tudor Domain; 390,000 compounds, 4.4% hits; AlphaScreen JMJD2A-Tudor / H3K4me3 peptide binding; Lysine-specific demethylase 4A (Homo sapiens), O75164; Potency, µM (titrated, usually from 114 µM), usual class: inhibitors; note: nearly all actives have a fitted effect of over 50% in size
G9a inh: qHTS Assay for Inhibitors of Histone Lysine Methyltransferase G9a; Histone-lysine N-methyltransferase EHMT2 (Homo sapiens), Q96KQ7; G9a H3K9 monomethylation, AlphaScreen, 2 h; Potency, µM (series often up to 102 µM), most hits filed as inhibitors; 350,000 compounds, 8.8% hits; AID 504332, 2011; note: nearly all actives have a fitted effect of over 75% in size
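G9a (20 nM) was preincubated 15 min with compound, then reacted 2 h at room temperature with 500 nM biotin-H3K9 peptide and 20 µM SAM. Monomethyl-H3K9 detected by AlphaScreen using anti-H3K9me1 antibody.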
PLK1 PBD inh: qHTS for Inhibitors of PLK1-PDB (polo-like kinase 1 - polo-box domain): Primary Screen; AID 720504, 2013; 360,000 compounds, 2.8% hits; Plk1 PBD binding of FITC phosphopeptide, fluorescence polarization; Potency, µM, hits mostly inhibitors; note: series mostly up to about 57 µM; nearly all actives have a fitted effect of over 65% in size
Target sequence (P53350 whole entry, looked up, the tested form may be a part): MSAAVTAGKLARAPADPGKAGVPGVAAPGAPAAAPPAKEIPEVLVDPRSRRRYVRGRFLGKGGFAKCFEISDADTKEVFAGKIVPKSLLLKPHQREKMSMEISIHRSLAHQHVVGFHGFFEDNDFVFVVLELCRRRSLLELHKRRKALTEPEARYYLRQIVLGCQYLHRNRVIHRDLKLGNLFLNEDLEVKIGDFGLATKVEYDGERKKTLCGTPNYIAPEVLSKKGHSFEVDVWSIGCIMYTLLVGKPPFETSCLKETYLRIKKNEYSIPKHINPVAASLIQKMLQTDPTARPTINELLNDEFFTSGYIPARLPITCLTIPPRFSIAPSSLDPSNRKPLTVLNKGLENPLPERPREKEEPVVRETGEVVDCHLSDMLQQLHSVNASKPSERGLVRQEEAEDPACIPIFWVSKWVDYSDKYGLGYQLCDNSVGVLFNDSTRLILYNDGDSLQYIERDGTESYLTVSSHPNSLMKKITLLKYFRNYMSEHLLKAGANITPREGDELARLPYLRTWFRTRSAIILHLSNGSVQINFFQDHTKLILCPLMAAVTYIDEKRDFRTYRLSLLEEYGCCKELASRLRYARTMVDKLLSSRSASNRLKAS
HP1b binding inh: HTS for Inhibitors of HP1-beta Chromodomain Interactions with Methylated Histone Tails. Chromobox protein homolog 1 (Homo sapiens), P83916. Potency, µM (series often up to 114 µM), usual class: inhibitors. 390,000 compounds, 0.56% hits. AlphaScreen HP1-beta / biotin-H3K9me3 peptide binding; note: nearly all actives have a fitted effect of over 70% in size
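AlphaScreen: HP1-beta (50 nM) preformed 30 min with biotin-H3(1-18)K9me3 peptide (50 nM) in PBS pH 7.4, 0.01% Tween-20. Compound added for 30 min at RT, then streptavidin donor/nickel chelate acceptor beads (10 ug/mL) for 30 min.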
A number is an active result; ! = not confirmed by another sample; [ ] = remark or other dose. Calls come from the whole dose curve; as a rule, active = well fitted curve in the direction sought with a large enough effect; inconclusive = small, poorly fitted or top-dose-only effect, or another doubt; inactive = no such curve, though single readings can be large; an effect the other way counts as inactive or inconclusive.

How did COC(=O)C1=C(CSc2nncn2C)NC(=O)NC1c1cc(C)ccc1C (stereo not given) do in these assays?
Sfp PPTase inh: inactive; BAZ2B inh: inactive; JMJD2A Tudor: inactive; G9a inh: 22µM; PLK1 PBD inh: inactive; HP1b binding inh: inactive

How did C[C@@H]1CN([C@H](C)CO)C(=O)CCCn2cc(nn2)CO[C@H]1CN(C)S(=O)(=O)c1ccccc1C#N do in these assays?
PLK1 PBD inh: inactive

How did CC(=O)Nc1sc2c(c1CN1CCCC1)CCCC2 do in these assays?
Sfp PPTase inh: inactive; BAZ2B inh: inactive; JMJD2A Tudor: inactive; G9a inh: inconclusive; PLK1 PBD inh: inactive; HP1b binding inh: inactive

Results for Cc1ccc(C(=O)NCc2n[nH]c(=S)n2-c2ccccc2)cc1[N+](=O)[O-] ?
Sfp PPTase inh: inactive; BAZ2B inh: inactive; JMJD2A Tudor: 14µM; G9a inh: 10µM; PLK1 PBD inh: inactive; HP1b binding inh: inactive

Results for CC(C(=O)c1ccc(Br)cc1)[n+]1cccc2ccccc21 (stereo not given) ?
Sfp PPTase inh: inactive; BAZ2B inh: inactive; JMJD2A Tudor: inactive; G9a inh: inactive[0.501 µM]; PLK1 PBD inh: inactive; HP1b binding inh: inactive

How did CCCC(=O)Nc1ccc(-c2csc(N/N=C\c3ccncc3)n2)cc1 do in these assays?
Sfp PPTase inh: 25µM; BAZ2B inh: inconclusive; JMJD2A Tudor: inactive; PLK1 PBD inh: inactive; HP1b binding inh: inactive

Results for CC(C)CNC(=O)C(=O)NCCCN1CCOCC1 ?
Sfp PPTase inh: inactive; BAZ2B inh: inactive; JMJD2A Tudor: inactive; PLK1 PBD inh: 21.2µM; HP1b binding inh: inactive

What do the screens show for `CC(=O)Nc1ccc(NC(=S)Nc2ccc(F)cc2)cc1`?
Sfp PPTase inh: inactive; BAZ2B inh: inactive; JMJD2A Tudor: inactive; G9a inh: inactive; PLK1 PBD inh: inactive; HP1b binding inh: inactive

How did Fc1cccc(CN2CCSCC2)c1 do in these assays?
Sfp PPTase inh: inactive; BAZ2B inh: 50µM; JMJD2A Tudor: 20µM; G9a inh: 25µM; PLK1 PBD inh: inactive; HP1b binding inh: inconclusive

Results for CN(c1ccc(OCC(=O)OCC(=O)Nc2ccc([N+](=O)[O-])cc2)cc1)S(=O)(=O)c1cccs1 ?
JMJD2A Tudor: inactive; PLK1 PBD inh: inactive; HP1b binding inh: inactive

Results for Cc1nc(SCc2ccccc2F)c2oc3ccccc3c2n1 ?
Sfp PPTase inh: 79µM; BAZ2B inh: inactive; JMJD2A Tudor: inactive; G9a inh: inactive; PLK1 PBD inh: inactive; HP1b binding inh: inactive

What do the screens show for `Cc1ccc(-n2c3nc(=O)[nH]c(=O)c-3cc3cc([N+](=O)[O-])ccc32)cc1C`?
Sfp PPTase inh: inactive; BAZ2B inh: inactive; JMJD2A Tudor: inactive; G9a inh: 45µM; PLK1 PBD inh: 8.4µM; HP1b binding inh: inactive

What do the screens show for `O=C(C1=C(O)C(=O)N(CCN2CCOCC2)C1c1ccc([N+](=O)[O-])cc1)c1cc2ccccc2o1` (stereo not given)?
Sfp PPTase inh: inactive; BAZ2B inh: inactive; JMJD2A Tudor: inactive; G9a inh: 40µM; PLK1 PBD inh: inactive; HP1b binding inh: inactive

How did CC(=O)OCC1=C(C(=O)O)N2C(=O)C(NC(=O)CCn3nc(C(F)(F)F)c(Br)c3C3CC3)C2SC1 (stereo not given) do in these assays?
Sfp PPTase inh: inactive; BAZ2B inh: inactive; JMJD2A Tudor: inactive; G9a inh: 40µM; PLK1 PBD inh: inconclusive; HP1b binding inh: inactive

How did N#Cc1c(SCC(=O)Nc2nncs2)sc2c(O)cc(=O)[nH]c12 do in these assays?
Sfp PPTase inh: 14.1µM; BAZ2B inh: 10µM; JMJD2A Tudor: 25.1µM; G9a inh: inconclusive; PLK1 PBD inh: inconclusive; HP1b binding inh: inconclusive

How did O=C(O)CNC(=O)c1ccc(Sc2ccccc2)c([N+](=O)[O-])c1 do in these assays?
Sfp PPTase inh: inactive; BAZ2B inh: inactive; JMJD2A Tudor: inactive; G9a inh: inactive; PLK1 PBD inh: inactive; HP1b binding inh: inactive

What do the screens show for `COc1ccc(OC)c(NC(=O)c2nc(SCc3ccc(F)cc3)ncc2Cl)c1`?
BAZ2B inh: inactive; JMJD2A Tudor: inactive; G9a inh: inactive; HP1b binding inh: inactive

What do the screens show for `CN(CCCC1CCCC1)C(=O)CC1C(=O)NCCN1Cc1ccc(F)cc1` (stereo not given)?
Sfp PPTase inh: inactive; BAZ2B inh: inconclusive; JMJD2A Tudor: inactive; G9a inh: 79µM; PLK1 PBD inh: inactive; HP1b binding inh: inactive

Results for Cc1ccc(C)c(CSc2cn(CCNC(=O)c3cccs3)c3ccccc23)c1 ?
BAZ2B inh: inactive; JMJD2A Tudor: inactive; G9a inh: inactive; HP1b binding inh: inactive

What do the screens show for `Cc1c(Cl)cccc1NC(=O)Nc1nnc(N2CCCCCC2)s1`?
BAZ2B inh: inactive; JMJD2A Tudor: inactive; G9a inh: inactive; HP1b binding inh: inactive

How did CC1Cc2ccccc2N1C(=O)CSc1nncn1C (stereo not given) do in these assays?
Sfp PPTase inh: inactive; BAZ2B inh: inactive; JMJD2A Tudor: inactive; G9a inh: inactive; PLK1 PBD inh: inactive; HP1b binding inh: inactive

Results for O=C1[C@@H]2Cc3c([nH]c4ccccc34)[C@@H](c3ccccc3)N2C(=O)[C@@H]2Cc3c([nH]c4ccccc34)[C@@H](c3ccccc3)N12 ?
Sfp PPTase inh: inconclusive; BAZ2B inh: inconclusive; G9a inh: 14.1µM

What do the screens show for `Cc1c(Cl)cccc1Nc1ncccc1C(=O)O`?
Sfp PPTase inh: inactive; BAZ2B inh: inactive; JMJD2A Tudor: 25µM!; G9a inh: inactive[12.7 µM]; PLK1 PBD inh: inconclusive; HP1b binding inh: inactive

What do the screens show for `O=C(CCN1CCN(c2ccccc2F)CC1)c1ccc(Br)cc1`?
Sfp PPTase inh: inactive; BAZ2B inh: inactive; JMJD2A Tudor: inactive; G9a inh: 3.16µM; PLK1 PBD inh: 8.44µM; HP1b binding inh: inactive

Results for Cc1ccc(-c2noc(C3CCCN(C(=O)c4ccccc4)C3)n2)o1 (stereo not given) ?
Sfp PPTase inh: inactive; BAZ2B inh: inactive; JMJD2A Tudor: inactive; G9a inh: inconclusive; PLK1 PBD inh: inactive; HP1b binding inh: inactive

Results for COc1ccc(CCN(C)C/C=C/c2ccccc2)cc1OC ?
Sfp PPTase inh: inactive; BAZ2B inh: inconclusive; JMJD2A Tudor: 28µM; G9a inh: 50µM; PLK1 PBD inh: inactive; HP1b binding inh: inconclusive

How did CCOC(=O)c1oc2cccc(OCC(O)CNC(C)C)c2c1C (stereo not given) do in these assays?
Sfp PPTase inh: 28.2µM; BAZ2B inh: inactive; JMJD2A Tudor: inactive; G9a inh: inconclusive; PLK1 PBD inh: inactive; HP1b binding inh: inactive

Results for O=C(CSc1nc(-c2ccc(F)cc2)cc(C(F)(F)F)n1)NCCc1ccccc1 ?
BAZ2B inh: inconclusive; JMJD2A Tudor: inactive; G9a inh: inactive; HP1b binding inh: inactive
